# Laboratory results taken from paper PMC5540273 (PLoS ONE, 2017).
# Where “and” joins values, the source holds several entries; their conditions need not be identical. Equal values may be shown once. Read-outs that look alike come from different tables or passages of the source.
# What was measured:
# SIK2 = conditions: n = 1
# SIK = conditions: concentration: 1 μM, replicates: in singlicate; n = 1
# SLK = conditions: n = 1
# SNARK = tested on: T1, SNARK; conditions: n = 1
# T1 construct: gene NUAK2
# SNRK = conditions: concentration: 1 μM, replicates: in singlicate; n = 1
# SRC = conditions: n = 1
# SRMS = conditions: concentration: 1 μM, replicates: in singlicate; n = 1
# SRPK1 = conditions: n = 1
# SRPK2 = conditions: concentration: 1 μM, replicates: in singlicate; n = 1
# SRPK3 = conditions: concentration: 1 μM, replicates: in singlicate; n = 1
# [1] = concentration: 1 μM, replicates: in singlicate
# [2] = concentration: 1 μM,replicates: in singlicate, 1 µM
# 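Also: KINOMEscan kinase panel screen.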
SMILES,%Inh (SIK2; [1]),%Inh (SIK),%Inh (SLK; [1]),%Inh (SNARK; [1]),%Inh (SNRK),%Inh (SRC; [1]),%Inh (SRMS),%Inh (SRPK1; [1]),%Inh (SRPK2),%Inh (SRPK3),%Inh (SIK2; [2]),%Inh (SLK; [2]),%Inh (SNARK; [2]),%Inh (SRC; [2]),%Inh (SRPK1; [2])
O=C(O)COc1ncnc2cc(-c3ccc4[nH]ncc4c3)sc12,0%,8%,0%,13%,11%,0%,8%,0%,0%,1%,–,–,–,–,–
Cc1csc(-c2nc(Nc3ccncc3)c3ccccc3n2)n1 [GW869640],1%,4%,22%,26%,20%,8%,25%,0%,0%,39%,–,–,–,–,–
COc1ccc2nc(-c3cccc(C)n3)nc(Nc3ccncc3)c2c1 [GSK204919],2%,0%,9%,0%,0%,5%,0%,26%,0%,16%,–,–,–,–,–
O=C(Nc1n[nH]c2cc(-c3cccc(F)c3F)ccc12)C1CC1 [SB-733894],0%,0%,0%,1%,3%,0%,3%,44%,22%,5%,–,–,–,–,–
Cc1ccc(NC(=O)Nc2cccc(Cl)c2)cc1-c1ccc(C(=O)Nc2ccncc2)cc1 [GSK1398468],0%,5%,6%,0%,2%,0%,0%,0%,0%,0%,–,–,–,–,–
Cl.NC(=O)c1cccc(Nc2nccc(Nc3ccc(Oc4cccc(Cl)c4)c(Cl)c3)n2)c1 [GW659008],5%,12%,32%,0%,0%,25%,37%,0%,0%,13%,–,–,–,–,–
Cc1ccc(NC(=O)Nc2cc(C(C)(C)C)nn2-c2ccccc2)cc1 [GSK1014915],4%,0%,44%,0%,0%,2%,0%,21%,0%,2%,–,–,–,–,–
Cc1cccc(-c2nc(Nc3ccc4[nH]ncc4c3)c3ccccc3n2)n1 [GW857175],0%,0%,16%,15%,10%,28%,25%,16%,0%,28%,–,–,–,–,–
CN(C)CCN(C)C(=O)c1cc(-c2ccncc2)c(-c2ccc(Cl)c(O)c2)o1.Cl.Cl [SB-710397],0%,0%,91.7%,0%,0%,11%,0%,0%,18%,0%,–,–,–,–,–
O=C(Nc1n[nH]c2nc(-c3nccs3)c(Br)cc12)C1CCCC1 [SB-742609],0%,5%,7%,0%,0%,0%,0%,0%,0%,13%,–,–,–,–,–
COC(=O)c1c(-c2ccccc2)c2cc(OC)ccc2c(=O)n1Cc1ccccc1,6%,1%,0%,12%,1%,8%,0%,5%,9%,11%,–,–,–,–,–
COc1ccccc1-c1ccc2c(NC(=O)C3CC3)n[nH]c2n1 [SB-711239],0%,3%,8%,8%,14%,6%,0%,0%,31%,13%,–,–,–,–,–
Cc1ccc(C(=O)Nc2ccc(Nc3ccnc4cc(-c5ccccn5)ccc34)cc2O)cc1.Cl [GW440146],0%,18%,0%,0%,0%,56%,80%,27%,0%,3%,–,–,–,–,–
Cc1cc(N2Cc3ccccc3C2)nc(Nc2ccc(S(=O)(=O)N3CCOCC3)cc2)n1.Cl [GSK1669917],0%,0%,0%,10%,0%,0%,0%,0%,0%,0%,–,–,–,–,–
CSc1nn2c(=O)cc(N3CCOCC3)nc2n1Cc1cccc(C(F)(F)F)c1C [GSK2363608],–,0%,–,–,0%,–,0%,–,0%,0%,4% and 0%,20% and 3%,18% and 0%,3% and 0%,34% and 16%
Cc1c(Cn2ccn3c(=O)cc(N4CCOCC4)nc23)cccc1C(F)(F)F [GSK2289044],0%,0%,13%,5%,0%,0%,0%,12%,0%,0%,–,–,–,–,–
CS(=O)(=O)c1ccc(-c2nc3n(c2-c2ccncc2)CCC3)cc1 [SKF-105942],0%,1%,0%,0%,14%,0%,0%,0%,0%,22%,–,–,–,–,–
Cc1cccc(-c2nc(Nc3ccncc3)c3ccccc3n2)n1 [GW855857],0%,4%,18%,0%,0%,20%,0%,0%,54%,15%,–,–,–,–,–
Cc1cccc(-c2nc(-c3ccc(S(C)(=O)=O)cc3)sc2-c2ccnc(NCCc3ccccc3)c2)c1,11%,7%,7%,0%,7%,0%,0%,0%,23%,0%,–,–,–,–,–
COc1ccc(Nc2nccc(-c3cccc(NC(=O)c4cc5cc(F)ccc5[nH]4)c3)n2)cc1 [GSK1229782],1%,17%,29%,33%,0%,63%,0%,44%,18%,0%,–,–,–,–,–

SMILES,%Inh (SIK2; [1]),%Inh (SIK),%Inh (SLK; [1]),%Inh (SNARK; [1]),%Inh (SNRK),%Inh (SRC; [1]),%Inh (SRMS),%Inh (SRPK1; [1]),%Inh (SRPK2),%Inh (SRPK3),%Inh (SIK2; [2]),%Inh (SLK; [2]),%Inh (SNARK; [2]),%Inh (SRC; [2]),%Inh (SRPK1; [2])
COc1cccc(NC(=O)NC2CCN(c3ccnc(Nc4ccc(F)cc4)n3)C2)c1 (stereo not drawn) [GSK1379721],0%,0%,0%,0%,0%,0%,0%,0%,5%,0%,–,–,–,–,–
Cn1ccc2ncnc(Oc3ccc(Nc4nc5ccccc5[nH]4)cc3)c21,10%,0%,14%,0%,0%,3%,0%,0%,7%,0%,–,–,–,–,–
O=c1cc(N2CCOCC2)nc2n(Cc3cccc(Cl)c3Cl)ccn12 [GSK2286295],0%,0%,17%,0%,0%,3%,0%,34%,0%,0%,–,–,–,–,–
COC(=O)c1c(-c2ccccc2)c2cc(C(=O)O)ccc2c(=O)n1Cc1ccccc1,0%,0%,16%,5%,0%,0%,0%,0%,0%,0%,–,–,–,–,–
O=C(Nc1ccc2c(c1)OCO2)NC1CCN(c2ccnc(Nc3ccc(F)cc3)n2)C1 (stereo not drawn) [GSK1379724],0%,0%,10%,0%,0%,0%,0%,0%,0%,5%,–,–,–,–,–
COc1ccc(C2=C(Nc3cccc(C(=O)O)c3)C(=O)NC2=O)cc1 [SB-390765],9%,14%,7%,8%,0%,3%,21%,0%,0%,19%,–,–,–,–,–
COc1ccc(Nc2nccc(NCCNC(=O)Nc3ccccc3F)n2)cc1 [GSK1379901],2%,0%,11%,0%,0%,0%,0%,0%,0%,0%,–,–,–,–,–
Cc1cc(NCC(c2ccccc2)c2ccccc2)nc(NCc2ccc(C(F)(F)F)cc2)n1 [GW497681],0%,0%,0%,0%,0%,0%,0%,0%,22%,0%,–,–,–,–,–
Cn1ccc2ncnc(Oc3ccc(NC(=O)Nc4ccccc4)cc3)c21,27%,0%,22%,19%,33%,11%,0%,0%,0%,9%,–,–,–,–,–
COc1cccc(-c2cc(-c3c[nH]nc3-c3ccccn3)ccn2)c1 [GW680338],0%,0%,0%,11%,0%,0%,2%,96.8%,8%,0%,–,–,–,–,–
CCn1c(-c2ccccn2)nc2cnccc21 [SB-736398],3%,0%,8%,0%,0%,79%,0%,0%,27%,5%,–,–,–,–,–
Cl.O=C(Nc1cccc(-c2nn3ncccc3c2-c2ccnc(Nc3cccnc3)n2)c1)c1c(F)cccc1F [GSK312879],0%,0%,17%,0%,0%,13%,5%,30%,0%,7%,–,–,–,–,–
Cn1ccc2ncnc(Oc3cccc(C(=O)Nc4ccccc4)c3)c21,5%,15%,13%,23%,9%,0%,0%,0%,0%,0%,–,–,–,–,–
Fc1cccc(COc2nnc(-c3ccc4c(c3)CCO4)o2)c1,0%,0%,0%,0%,0%,0%,5%,0%,0%,7%,–,–,–,–,–
C[C@@H]1CCCCN1c1cc(-c2ccc3c(N)n[nH]c3c2)nc(N)n1 [GSK2258759],0%,0%,0%,2%,0%,0%,0%,0%,0%,0%,–,–,–,–,–
O=S(=O)(c1ccc(-c2ccnc3[nH]ccc23)cc1)N1CCCC1 [GSK846226],0%,0%,0%,16%,0%,0%,0%,60%,0%,3%,–,–,–,–,–
O=C(Nc1ccccc1)Nc1cccc(Oc2ccc3nccn3n2)c1,12%,0%,12%,0%,0%,0%,0%,0%,3%,29%,–,–,–,–,–
Cc1cc(-c2ccc3c(c2)CC[C@@H](N[C@@H](C)c2ccccc2)C3)cnc1N.Cl [GW412617],3%,12%,29%,8%,0%,4%,0%,24%,0%,9%,–,–,–,–,–
NC(=O)c1nnc2ccccc2c1N,6%,9%,0%,67%,14%,6%,0%,45%,0%,32%,–,–,–,–,–
